The record followed here is PubChem BioAssay (NCI).

The panel holds about 83,000 compounds, 20% with a hit somewhere; the sample as a whole holds those more often.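 Results are percent growth after 48 hours of single-concentration exposure. 100 means growth as in untreated cells, lower positive values show inhibition; negative values down to -100 show cell death.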 Calls of active or inactive are those of the source. How the source made its calls: active means growth percent below 10; inactive means the rest.

The first assay has as its system K-562 leukemia. Kind of assay: NCI-60 one-dose screen, 48 h (100 = growth as untreated, 0 = no growth, -100 = all killed). The conditions noted are these: 10 µM unless noted.
Turning to `Cn1cc(-c2cc(N)n3nc(-c4c[nH]c5ccccc45)cc3n2)c2cccnc21`, the growth is 6.08% (active).

As to `CN(C)c1nc(NCCNS(=O)(=O)c2ccc(C3=Nc4c(N)nc(N)nc4NC(c4ccccc4)C3)cc2)nc(Nc2ccc(F)cc2)n1` (centres undefined), the growth was 7.64% (active).

`COc1ccc(-c2ccc(SCC(=O)NCCc3ccc(S(N)(=O)=O)cc3)nn2)cc1`: the growth was 54.1% (inactive).

Regarding `O=C(CCN1C(=O)/C(=C/c2ccc(F)cc2)SC1=S)N1CCOCC1`, the growth is 43% (inactive).

Turning to `Cc1cc2nc3c4ccccc4n(CC4=NCCN4)c3nc2cc1C`, the growth was -13.1% (active).

As for `Cc1ccc(C(=O)NN2C(=O)/C(=C/C=C/c3ccc([N+](=O)[O-])o3)SC2=S)cc1`, the growth was 6.34% (active).

As to `Cc1cc2nc3c([nH]c2cc1C)c1ccc(=O)cc1n3CCN(C)C`, the growth is 9.48% (active).

As to `N/C(=N\c1nc2ccccc2s1)NC(=O)Nc1c(Cl)cccc1Cl`, the growth was 19.6% (inactive).

As for `Brc1ccc(-c2n(Cc3ccc4ccccc4c3)c(-c3ccccc3)c(-c3ccccc3)[n+]2Cc2ccc3ccccc3c2)cc1`, the growth is 4.96% (active).

In the case of `C=C1CC[C@@H]2[C@]3(C)COC(c4cn[nH]c4-c4ccc(Br)cc4)O[C@@H]3CC[C@@]2(C)[C@@H]1C/C=C1/C(=O)OCC1O` (some centres undefined), the growth was 7.76% (active).

In the case of `COc1ccc(-c2nc3cc(C)ccc3n2CC(=O)N=Nc2c(O)[nH]c3ccc(Br)cc23)cc1`, the growth is 9.75% (active).

Regarding `CC12CC[C@@H]3[C@]4(C)COC(c5cn[nH]c5-c5cccc(Br)c5)O[C@@H]4CC[C@@]3(C)[C@@H]1CC(C1=CCOC1=O)O2` (some centres undefined), the growth was 15% (inactive).

Regarding `COc1c(F)ccc(C(=O)Nc2ccc3nc(NC(=O)C4CCCN(S(=O)(=O)c5ccc(C#N)cc5)C4)sc3c2)c1F` (centres undefined), the growth was 62.6% (inactive).

In the case of `COc1ccc2c(c1)c(-c1cc3nc(-c4cn(C)c5ncccc45)cc(N)n3n1)cn2C`, the growth is -31.2% (active).

Take `CC(=O)c1cc(C(=O)c2ccccc2)n2c1ccc1ccccc12`: the growth was 94.4% (inactive).

For the compound `COc1ccc2[nH]c(=O)c(CSc3nccc(-c4ccc(OC)c(OC)c4)n3)cc2c1`, the growth is 11.4% (inactive).

As for `COc1ccc(NC(=O)Cn2c3c(sc2=O)[C@H]2[C@@H](O)[C@@H](O)[C@H](O)[C@@H]2CS3)cc1`, the growth was 95.6% (inactive).

With `C=C1CCC2C3(C)COC(c4cccs4)OC3CCC2(C)C1CC(Sc1ccccc1)C1=CCOC1=O` (centres undefined), the growth was 40.7% (inactive).

As to `CC1CN(c2oc(-c3ccc([N+](=O)[O-])cc3)nc2C#N)CC(C)O1` (centres undefined), the growth was 105% (inactive).

As for `Cc1occc1C(=O)NN1C(=O)/C(=C/C=C/c2ccc([N+](=O)[O-])o2)SC1=S`, the growth was 11.2% (inactive).

Regarding `N=C1N=C(SCc2nc3ccccc3[nH]2)NC(=O)/C1=C/c1ccc(Cl)cc1`, the growth was 110% (inactive).

For the compound `O=C(NN1C(=O)/C(=C/C=C/c2ccc([N+](=O)[O-])o2)SC1=S)c1ccccc1O`, the growth was 7.19% (active).

On to `COc1ccc(-c2nc3cc(C)ccc3n2CC(=O)N=Nc2c(O)[nH]c3ccc(Cl)cc23)cc1`, for which the growth was 4.54% (active).

As to `COC1=C[C@]23CCC(=O)N2CCc2cc4c(cc2[C@@H]3[C@@H]1OC(=O)[C@H](C)O)OCO4`, the growth is 7.08% (active).

With `Cc1sc2c(c1C)C(c1ccc(Cl)cc1)=N[C@@H](CC(=O)NCCCCCNC(=O)COc1ccc(C3CCC(=O)NC3=O)cc1)c1nnc(C)n1-2` (some centres undefined), the growth was 28.4% (inactive).

Consider `N/C(=N\c1nc2ccccc2s1)NC(=O)Nc1ccc(Cl)cc1Cl`, for which the growth is 9.51% (active).

With `CC1=C(C#N)C2=NNCC(c3ccccc3)=NN2C(c2ccccc2)=C1`, the growth was 110% (inactive).

A further assay concerns MALME-3M melanoma. Described as above. The note with it: 10 µM unless noted.
In the case of `CCCSc1nc(Nc2ccc(S(N)(=O)=O)cc2)c(C#N)c(-c2ccc(Cl)cc2)n1`, the growth was -4.55% (active).

Consider `CCCCSc1nc(Nc2ccc(S(N)(=O)=O)cc2)c(C#N)c(-c2ccc(Cl)cc2)n1`, for which the growth is 22.9% (inactive).

For `Cn1cc(-c2cc3nc(-c4cn(C)c5ncccc45)cc(N)n3n2)c2ccccc21`, the growth is -47.8% (active).

In the case of `Cc1ccc(C2=NN(c3nc(-c4cc5ccccc5oc4=O)cs3)C(c3ccc(C)cc3)C2)cc1` (centres undefined), the growth is 91.6% (inactive).

For `Cc1ccc2c(c1)nc(-c1ccccc1)n2CC(=O)N=Nc1c(O)[nH]c2ccc(Br)cc12`, the growth is -85.7% (active).

Turning to `O=C(Cn1nc(-c2ccccc2)ccc1=O)N/N=C/c1ccc(N2CCOCC2)cc1`, the growth was 90.1% (inactive).

As for `O=C(NN1C(=O)/C(=C/C=C/c2ccc([N+](=O)[O-])o2)SC1=S)c1ccc(Cl)cc1`, the growth is -96% (active).

On to `CCCCSc1nc(Nc2ccc(S(N)(=O)=O)cc2)c(C#N)c(-c2cc(OC)c(OC)c(OC)c2)n1`, for which the growth was 8.31% (active).

With `COc1cc2c3c(n(CCCN4CCC[C@@H]4CO)c(=O)c2cc1OC)-c1cc2c(cc1C3=O)OCO2`, the growth is -85.6% (active).

For the compound `Cn1cc(-c2cc(N)n3nc(-c4cn(C)c5ncc(Br)cc45)cc3n2)c2cc(Br)cnc21`, the growth is -66.6% (active).

Consider `Cn1cc(-c2cc(N)n3nc(-c4c[nH]c5ccccc45)cc3n2)c2cccnc21`, for which the growth was -27.3% (active).

For `CN(C)c1nc(NCCNS(=O)(=O)c2ccc(C3=Nc4c(N)nc(N)nc4NC(c4ccccc4)C3)cc2)nc(Nc2ccc(F)cc2)n1` (centres undefined), the growth was 36.6% (inactive).

For the compound `COc1ccc(-c2ccc(SCC(=O)NCCc3ccc(S(N)(=O)=O)cc3)nn2)cc1`, the growth was 89.3% (inactive).

Regarding `O=C(CCN1C(=O)/C(=C/c2ccc(F)cc2)SC1=S)N1CCOCC1`, the growth was 46.1% (inactive).

With `Cc1cc2nc3c4ccccc4n(CC4=NCCN4)c3nc2cc1C`, the growth is -92.7% (active).

Turning to `Cc1ccc(C(=O)NN2C(=O)/C(=C/C=C/c3ccc([N+](=O)[O-])o3)SC2=S)cc1`, the growth was -98% (active).

For the compound `Cc1cc2nc3c([nH]c2cc1C)c1ccc(=O)cc1n3CCN(C)C`, the growth is 27.2% (inactive).

Take `N/C(=N\c1nc2ccccc2s1)NC(=O)Nc1c(Cl)cccc1Cl`: the growth is 44% (inactive).

Take `Brc1ccc(-c2n(Cc3ccc4ccccc4c3)c(-c3ccccc3)c(-c3ccccc3)[n+]2Cc2ccc3ccccc3c2)cc1`: the growth is -91% (active).

`C=C1CC[C@@H]2[C@]3(C)COC(c4cn[nH]c4-c4ccc(Br)cc4)O[C@@H]3CC[C@@]2(C)[C@@H]1C/C=C1/C(=O)OCC1O` (some centres undefined): the growth was -70.7% (active).

Consider `COc1ccc(-c2nc3cc(C)ccc3n2CC(=O)N=Nc2c(O)[nH]c3ccc(Br)cc23)cc1`, for which the growth is -59.4% (active).

Take `CC12CC[C@@H]3[C@]4(C)COC(c5cn[nH]c5-c5cccc(Br)c5)O[C@@H]4CC[C@@]3(C)[C@@H]1CC(C1=CCOC1=O)O2` (some centres undefined): the growth is 37.7% (inactive).

On to `COc1c(F)ccc(C(=O)Nc2ccc3nc(NC(=O)C4CCCN(S(=O)(=O)c5ccc(C#N)cc5)C4)sc3c2)c1F` (centres undefined), for which the growth is 97.5% (inactive).

In the case of `COc1ccc2c(c1)c(-c1cc3nc(-c4cn(C)c5ncccc45)cc(N)n3n1)cn2C`, the growth is -95.3% (active).

Take `CC(=O)c1cc(C(=O)c2ccccc2)n2c1ccc1ccccc12`: the growth is 131% (inactive).

For `COc1ccc2[nH]c(=O)c(CSc3nccc(-c4ccc(OC)c(OC)c4)n3)cc2c1`, the growth was -2.09% (active).

As for `COc1ccc(NC(=O)Cn2c3c(sc2=O)[C@H]2[C@@H](O)[C@@H](O)[C@H](O)[C@@H]2CS3)cc1`, the growth was 102% (inactive).

Regarding `C=C1CCC2C3(C)COC(c4cccs4)OC3CCC2(C)C1CC(Sc1ccccc1)C1=CCOC1=O` (centres undefined), the growth was 103% (inactive).

As to `CC1CN(c2oc(-c3ccc([N+](=O)[O-])cc3)nc2C#N)CC(C)O1` (centres undefined), the growth is 95.7% (inactive).

With `Cc1occc1C(=O)NN1C(=O)/C(=C/C=C/c2ccc([N+](=O)[O-])o2)SC1=S`, the growth was -78.6% (active).

Take `N=C1N=C(SCc2nc3ccccc3[nH]2)NC(=O)/C1=C/c1ccc(Cl)cc1`: the growth was 96.4% (inactive).

As for `O=C(NN1C(=O)/C(=C/C=C/c2ccc([N+](=O)[O-])o2)SC1=S)c1ccccc1O`, the growth is -95% (active).

Take `COc1ccc(-c2nc3cc(C)ccc3n2CC(=O)N=Nc2c(O)[nH]c3ccc(Cl)cc23)cc1`: the growth was -56.9% (active).

As for `COC1=C[C@]23CCC(=O)N2CCc2cc4c(cc2[C@@H]3[C@@H]1OC(=O)[C@H](C)O)OCO4`, the growth is -28.6% (active).

For the compound `Cc1sc2c(c1C)C(c1ccc(Cl)cc1)=N[C@@H](CC(=O)NCCCCCNC(=O)COc1ccc(C3CCC(=O)NC3=O)cc1)c1nnc(C)n1-2` (some centres undefined), the growth is 13% (inactive).

With `N/C(=N\c1nc2ccccc2s1)NC(=O)Nc1ccc(Cl)cc1Cl`, the growth was -75.2% (active).

Turning to `CC1=C(C#N)C2=NNCC(c3ccccc3)=NN2C(c2ccccc2)=C1`, the growth is 93.3% (inactive).
